FECH inh = human FECH heme synthesis enzyme inhibition | P22830 | purified FECH, Ni-mesoporphyrin absorbance 550 nm | calls only at 10 µM (by protocol) | 20,000 tested, 3.3% active | AID 1671448;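 active = enzyme reaction rate more than 3 SD below the solvent-only control wells on the same plate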;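 also: lower slope than DMSO wells means FECH inhibition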
Target sequence (P22830 whole entry, looked up): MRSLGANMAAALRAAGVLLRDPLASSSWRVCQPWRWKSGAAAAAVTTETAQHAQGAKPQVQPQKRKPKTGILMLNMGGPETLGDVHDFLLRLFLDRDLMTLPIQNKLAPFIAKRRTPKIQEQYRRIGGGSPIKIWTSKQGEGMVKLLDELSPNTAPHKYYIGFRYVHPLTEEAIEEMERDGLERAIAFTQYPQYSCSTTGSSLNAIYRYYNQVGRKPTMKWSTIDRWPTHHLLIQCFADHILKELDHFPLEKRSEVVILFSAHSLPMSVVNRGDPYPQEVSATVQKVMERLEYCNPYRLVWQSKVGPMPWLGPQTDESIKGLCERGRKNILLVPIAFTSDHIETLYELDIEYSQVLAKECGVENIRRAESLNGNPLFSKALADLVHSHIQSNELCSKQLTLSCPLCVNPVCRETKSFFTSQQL
Starred values were filed as active, the others as inactive; i = inactive; + = active, no number. The entries come from a sample that favours hits as a whole.

SMILES	FECH inh
COc1ccc(-c2ccc(=O)[nH]n2)cc1S(=O)(=O)Nc1ccc(C)cc1C	i
CCOc1ccc(-c2cc(C(=O)NCc3ccc(S(N)(=O)=O)cc3)no2)cc1	+
Cc1cc(C)cc(Oc2cc(SCC(=O)Nc3ccc(F)cc3Cl)ncn2)c1	+
Cc1ccc(-c2cc(C(=O)NCCc3ccc(S(N)(=O)=O)cc3)no2)cc1	i
Cn1c(CCc2cccc(NC(=O)C3CCN(S(=O)(=O)N4CCCC4)CC3)c2)nc2ccccc21	+
CN(C)CCNc1nc(Nc2ccc3c(c2)OCO3)c2cnn(-c3ccccc3)c2n1	i
CC(=O)Nc1cccc(-c2ncc(C(F)(F)F)cc2Cl)c1	i
Cc1ccc(S(=O)(=O)NCc2nc3cccnc3n2CC(C)C)cc1Cl	i
Cc1ccccc1-c1nc2nc(CNC(C)C)cc(=O)n2[nH]1	i
O=C(c1cc(=O)[nH]c2ccc(F)cc12)N(Cc1ccccn1)CC1CCCO1 (stereo unspecified)	i
O=C(CN1c2ccc(Br)cc2-c2ccccc2S1(=O)=O)N1CCc2ccccc2C1	i
O=C(NCCNc1cccnc1)c1ccc(Cl)cn1	i
O=C(c1csc(S(=O)(=O)NC2CC2)c1)N1CCCC1	i
COc1cccc(Nc2cc(-n3nc(C)cc3C)ncn2)c1	i
O=C(CN1C(=O)c2ccccc2S1(=O)=O)NCc1ccc2c(c1)OCO2	i
CCCC(=O)Nc1nc2n(n1)C(c1c(F)cccc1Cl)C=C(c1ccc(Cl)cc1)N2 (stereo unspecified)	i
CCCc1nc(CN(C)c2nc(C)nc3sccc23)no1	i
Cc1cccc(NCc2cc(=O)n3[nH]c(NCc4ccc(F)cc4)nc3n2)c1C	i
COc1ccc(NC(=O)CN2CCN(Cc3ccccc3Cl)S2(=O)=O)cc1Cl	i
CCc1noc(CN(CC)C(=O)C(C)n2cnc3ccccc32)n1 (stereo unspecified)	+
CCc1c(C(=O)N(C)CCn2ccnc2C)[nH]c2ccccc12	i
Cc1cccc(S(=O)(=O)NCc2nc3cccnc3n2Cc2ccccc2)c1	i
COc1cccc(CNC(=O)CSc2cc(Oc3cc(C)cc(C)c3)ncn2)c1OC	+
Cc1ccc(C)c(NS(=O)(=O)c2ccc(N)c(S(N)(=O)=O)c2)c1	+
CCc1ccccc1NCc1cc(=O)n2[nH]c(NCc3ccccc3)nc2n1	i
SMILES	FECH inh
Cc1nc2c(c(NCCc3csc(-c4cccnc4)n3)n1)CCNC2	i
COC(=O)c1[nH]nc2c1C(C1=Cc3cc(Cl)ccc3OC1)CC(=O)N2 (stereo unspecified)	i
Cc1ccc(-n2c(CN3CCN(S(=O)(=O)c4ccc(Cl)s4)CC3)nc3cccnc32)cc1	i
CCCc1cc(Sc2ccc(NC(=O)Nc3ccc(C)c(F)c3)cc2)n2ncnc2n1	i
NC(=O)c1cccc(CC2CCN(C(=O)Cc3cccnc3)C2)c1 (stereo unspecified)	i
Cc1cc(N(C)C)nc(N2CCN(S(=O)(=O)c3ccc(Oc4ccccc4)cc3)CC2)n1	i
Cc1ccc(N(Cc2nc3nc(C)cc(C)n3n2)S(C)(=O)=O)cc1	i
Cc1ccc(Cl)cc1NCc1nc2nc3c(c(=O)n2[nH]1)CCC3	+
CC(C)CC(=O)N1CCC(N2CCCC(C(=O)NCc3cccnc3)C2)CC1 (stereo unspecified)	i
Cc1ccccc1-c1nc2nc(CNc3cccc(Cl)c3C)cc(=O)n2[nH]1	i
Cc1cc(Nc2ccc(OC(=O)c3ccco3)cc2)n2nc(-c3cccnc3)nc2n1	+
O=C(CN1CCN(Cc2ccc(F)cc2Cl)S1(=O)=O)Nc1ccccc1Cl	i
C=CCNC(=O)COc1nc(CC)nc2onc(-c3ccc(F)cc3)c12	i
Cc1ccc(CN2CCN(CC(=O)Nc3cccc(Cl)c3C)S2(=O)=O)cc1	i
COc1ccccc1CNC(=O)c1[nH]cnc1C(=O)NCC1CC1	i
Cc1ccc(Cl)cc1NC(=O)CN1CCN(Cc2ccc(Cl)cc2)S1(=O)=O	i
Cc1ccc2oc(C(=O)N3CCC(O)(Cn4ccnc4)CC3)cc2c1	i
COCCn1c(CNS(=O)(=O)c2ccc(C(C)C)cc2)nc2cccnc21	i
COc1ccc(CNc2nc3nc(CNc4ccccc4F)cc(=O)n3[nH]2)cc1	i
O=c1cc(CNc2ccccc2Cl)nc2nc(NCc3ccccc3)[nH]n12	+
O=C(NCCN1CCN(c2ccccc2F)CC1)c1ccc(CN2C(=O)CCn3nccc32)cc1	i
Cc1cc(C)n2nc(CN(C(=O)c3ccc(F)cc3)c3ccccc3)nc2n1	i
CCCc1nnc(C(=O)N(C)Cc2n[nH]c3c2CCC3)o1	i
CCOc1ccc(-c2nc(C(N)=O)c3c(n2)n(-c2ccc(C)c(C)c2)c(=O)n3CC)cc1	i
CCc1c(C)nc2ncnn2c1Sc1ccc(NC(=O)Nc2ccccc2Br)cc1	i
SMILES	FECH inh
CCN(Cc1ccccc1)c1nc(SC)nc(-c2ccccc2)c1C#N	i
CCc1nc(OCC(=O)NCCc2ccco2)c2c(C)c(C)oc2n1	i
CCc1noc(CN(CC)C(=O)c2ccc3nc(C)c(C)nc3c2)n1	i
NS(=O)(=O)c1ccc(NC(=O)c2noc3c2CCCC3)cc1	i
O=c1cc(CNc2cccc(Cl)c2)nc2nc(NCc3ccccc3)[nH]n12	i
CCN1C(SCC(=O)N2CCCC2)=NS(=O)(=O)c2ccccc21	+
CC(C)c1ccc2c(c1)-c1ccccc1S(=O)(=O)N2CC(=O)NCCN1CCOCC1	i
CCc1ccc(CNC(=O)C2CCN(c3ncnc4c3nc3n4CCCCC3)CC2)cc1	i
Cc1ccc(CNC(=O)N2CCC(n3cnc4cccnc43)CC2)cc1	i
CC(C)c1nc(CN(C)C(=O)c2ccc(C3CCCN3)s2)cs1 (stereo unspecified)	i
NS(=O)(=O)c1ccc(NS(=O)(=O)c2ccc(-c3cnc(C4CCC4)o3)s2)cc1	i
O=C1c2cccnc2CN1C(CCn1cncn1)c1ccccc1 (stereo unspecified)	i
CCN(CC)C(=O)c1ccccc1NC(=O)CN1c2ccc(F)cc2-c2ccccc2S1(=O)=O	+
CCCc1c(C)nc2ncnn2c1Sc1ccccc1NC(=O)c1cccc(OC)c1	+
COc1ccccc1N(Cc1nc2nc(C)cc(C)n2n1)C(=O)c1ccc(C(C)(C)C)cc1	i
C=CCC(C)(C)CN1CCC(CC(=O)NC)CC1	i
CC(C)CN(CC(C)C)c1ncc(NS(=O)(=O)c2ccccc2)cc1C(=O)O	i
CC(=O)c1cc(CN(C)Cc2cc(C(C)(C)C)n[nH]2)cs1	i
COc1ccccc1CNC(=O)c1[nH]cnc1C(=O)NCCc1c[nH]c2ccccc12	i
COc1ccc(CCNC(=O)c2cccn2-c2nnc(N3CCCCC3)s2)c(OC)c1	i
Cc1cc(C(F)(F)F)nc(CCNC(=O)c2ccc(Cl)cn2)n1	i
Cc1cccc(C)c1NC(=O)CN1CCN(Cc2ccc(F)cc2Cl)S1(=O)=O	i
CCN(CC)CCCNC(=O)C1CCN(c2ccc(-c3cccc(C)c3)nn2)CC1	+
COc1ccccc1CNC(=O)CN(C)Cc1ncc(C)[nH]1	i

Screening results from PubChem BioAssay.
